From PubChem BioAssay
Methyltransferases: Primary Screen for Target Class Profiling of Small Molecule Inhibitors of Methyltransferases | purified enzyme, MTase-Glo SAH luminescence; hits give low values | calls only at 40 µM | hit rate 3.9% among 25,000 | AID 1745853, 2022; call rule not given here
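Each enzyme was reacted with SAM and its substrate, with compounds tested once at 40 uM; SAH formed was read by MTase-Glo luminescence.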
* marks the source's active call; other numbers are inactive results; i = inactive; + = active, no number; ! = a repeat was not active. The entries come from a sample that favours hits as a whole. On the % scale 0 is the no-effect control and ±100 the full control effect.

SMILES	Methyltransferases
COc1c2c(c(C)c3c1C(=O)OC3)O[C@@]1(C)CC(O)C(C(C)(C)O)[C@](C)(CCC(=O)O)[C@H]1C2 (stereo partly drawn)	i
O=C(O)CC1(CC(=O)N[C@H]2C[C@@](O)(C(=O)N[C@H]3CCCNC3=O)C[C@@H](O)[C@@H]2O)CCCC1	i
O=C1CN(Cc2cccc(F)c2)S(=O)(=O)c2ccccc2N1Cc1ccc(Cl)cc1	i
CCCn1cc(-c2ccncc2)cc1C(=O)NCc1ccc(C)o1	i
CN(C)C(=O)Nc1cccc(-c2ccc(N(C)C)cc2)c1	i
O=C(CCc1ccccc1)c1c(O)c([C@@H]2O[C@H](CO)[C@@H](O)[C@H](O)[C@H]2O)c(O)c([C@@H]2O[C@H](CO)[C@@H](O)[C@H](O)[C@H]2O)c1O	+
CCc1cccc(N2C(=O)c3cc(C(=O)OC)nn3CC2(C)C(=O)NC2CCCCC2)c1 (stereo not drawn)	i
CCn1ncc(CN2CCCCCNC(=O)[C@@H]3CCC[C@@H]32)c1C	i
CCc1c(Cl)c(O)c(Cl)c(O)c1C(=O)O[C@H]1[C@H](O)[C@H](OC)[C@H](OC/C2=C\C=C\C[C@H](O)/C(C)=C\[C@H](CC)[C@@H](O[C@@H]3OC(C)(C)[C@@H](OC(=O)C(C)C)[C@H](O)[C@@H]3O)/C(C)=C/C(C)=C/C[C@@H]([C@@H](C)O)OC2=O)O[C@@H]1C	+
CC(C)CNC(=O)CN1CCOc2c(O)cc(-c3cccc(Cl)c3)cc2C1	i
C=CC(=O)Nc1cccc(Nc2nc(Nc3ccc(Oc4ccnc(C(=O)NC)c4)cc3)ncc2F)c1	+
CCc1cc(Nc2nccc(-c3c(-c4ccc(OC)c(C(=O)Nc5c(F)cccc5F)c4)nc4ccccn34)n2)c(OC)cc1N1CCC(N2CCN(S(C)(=O)=O)CC2)CC1	+
O=S(=O)(c1ccccc1)c1nnn2c1nc(NCCc1ccc(Cl)cc1)c1ccccc12	i
COc1ccccc1CNC(=O)C1c2c(n(C)c3ccccc23)SCC(=O)N1C1CCCCC1 (stereo not drawn)	i
CN(C)C(=O)Nc1cc(-c2ccccc2)ccc1N(C)C	i
COc1ccc(CN2CCCC3(C2)CN(C)C(=O)O3)cc1C(=O)O (stereo not drawn)	i
Cc1cc(C(=O)N2CCc3ncnc(N4CCOCC4)c3CC2)n(C)n1	i
CC(C)C1c2cccn2CCN1C(=O)Nc1ccccc1C(F)(F)F (stereo not drawn)	i
COc1ccc(N2C(=O)CSc3c(c4ccccc4n3C)C2C(=O)NCCC(C)C)cc1 (stereo not drawn)	i
OCCc1ccc(O[C@@H]2O[C@H](CO)[C@@H](O)[C@H](O)[C@H]2O)c(O)c1	i
O=C(Nc1ccc([N+](=O)[O-])cc1Cl)c1cc(Cl)ccc1O	i
Cc1cnc(C(=O)N2CCCCCNC(=O)[C@@H]3CCC[C@@H]32)cn1	i
COc1ccc(-c2ccc(-c3cn(C(=O)N4CCCCC4c4ccccc4)nn3)cc2)cc1 (stereo not drawn)	i
COC(=O)c1ncn2c1C(=O)N(Cc1ccc(N(C)C)cc1)C(C)(C(=O)NC1CCCCC1)C2 (stereo not drawn)	i
Cc1ccc2c(c1)c1c(n2CCc2ccc(C)nc2)CCN(C)C1	+
SMILES	Methyltransferases
Cc1ccc(NC(=O)N2CCn3cccc3C2C)c(C)c1 (stereo not drawn)	i
COc1cc(Nc2ncc3c(n2)-c2ccc(Cl)cc2C(c2c(F)cccc2OC)=NC3)ccc1C(=O)O	+!
COCCCN1CC2(CCN(C(=O)c3cc(C(C)C)oc3C)CC2)CC1=O	i
COC(=O)[C@@H](Cc1cccnc1)NC(=O)[C@@H]1CN(C(=O)c2cccc(F)c2)CCN1C(=O)C1CCCCC1	i
COC(=O)NCCNC(=O)c1cccc(-c2ccc(SC)cc2)c1	i
COc1cccc([C@H]2Nc3ccc(S(=O)(=O)Nc4ccccc4F)cc3C3C=CCC32)c1OC (stereo partly drawn)	i
OC[C@@H]1CNC[C@H]1c1nc(-c2ccncc2)no1	i
Cc1nn(-c2ccccc2)c2c1C(C)N(C1CCN([S+](=O)([O-])c3c(C)noc3C)C1)C2=O (stereo not drawn)	i
CCOc1ccc(C(=O)N2CCCC3(C2)NC(=O)N(Cc2cc(C)ccc2C)C3=O)cc1 (stereo not drawn)	i
NC(=O)c1cccc(-c2cc(OC(=O)NC3CCCCC3)ccc2O)c1	i
OC[C@H]1O[C@@H](n2cnc3c(NCc4ccc(O)cc4)ncnc32)[C@H](O)[C@@H]1O	i
COC(=O)[C@@H]1Cc2nc[nH]c2CN1C1CCOCC1	i
CCCc1cc(N2CCC(NCc3c(F)cccc3Cl)CC2)nc(C)n1	i
O=C(c1ccoc1)N1CCC(Cc2nc(C3CC3)n[nH]2)C1 (stereo not drawn)	i
CC(C)NC(=O)C[C@@H]1O[C@H](CNCc2ccc(F)cc2)[C@@H](O)[C@H]1O	i
OC[C@H]1O[C@@H](Oc2cc(O)cc(-c3cc4ccc(O)cc4o3)c2)[C@H](O)[C@@H](O)[C@@H]1O	i
